This passage reports binding signal results from PMC7862700, “An all-to-all approach to the identification of sequence-specific readers for epigenetic DNA modifications on cytosine”.

Test in all cases: DAPPL (digital affinity profiling via proximity ligation, sequencing); 10 mM Tris-HCl pH 7.5, 50 mM NaCl, 1 mM DTT, 4% glycerol, room temperature, 30 min; GST-TFs on glutathione beads, 16-mer random dsDNA library, 0.1% formaldehyde crosslink after washing; high values mean tight binding
Conditions in all cases: protein: recombinant; tags: N-terminal GST; dsDNA, one strand shown

In one assay the target is T1, FLI1 (Homo sapiens, UniProt Q01543 1-452).
T1 sequence: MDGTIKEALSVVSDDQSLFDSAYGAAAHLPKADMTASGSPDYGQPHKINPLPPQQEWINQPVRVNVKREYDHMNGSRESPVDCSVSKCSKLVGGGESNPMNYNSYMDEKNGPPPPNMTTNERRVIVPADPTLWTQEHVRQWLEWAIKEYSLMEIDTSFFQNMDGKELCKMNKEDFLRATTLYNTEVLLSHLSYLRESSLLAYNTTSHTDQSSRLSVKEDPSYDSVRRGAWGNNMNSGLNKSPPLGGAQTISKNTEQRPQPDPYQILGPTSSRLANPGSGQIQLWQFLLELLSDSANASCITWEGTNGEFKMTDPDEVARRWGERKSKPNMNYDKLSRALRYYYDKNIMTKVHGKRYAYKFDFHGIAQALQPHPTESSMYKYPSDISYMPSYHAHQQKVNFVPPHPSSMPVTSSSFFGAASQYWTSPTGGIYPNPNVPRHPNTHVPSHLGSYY
In a few lines: (§1)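 Yeast served to express human transcription factors as GST fusions, which were then captured on glutathione beads and labelled with DNA barcodes. Pooled with a tag-only sample, they were incubated with 200 nmole of a 16-mer random double-stranded DNA library for 30 min at room temperature in Tris/NaCl/DTT/glycerol buffer, washed, crosslinked with 0.1% formaldehyde, ligated by proximity, amplified by PCR and sequenced. Dividing each hexamer's read frequency for a factor by its frequency for the tag-only sample gives the binding signal.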

The next assay deals with T2, ELK1 (Homo sapiens, UniProt P19419 1-428).
T2 sequence: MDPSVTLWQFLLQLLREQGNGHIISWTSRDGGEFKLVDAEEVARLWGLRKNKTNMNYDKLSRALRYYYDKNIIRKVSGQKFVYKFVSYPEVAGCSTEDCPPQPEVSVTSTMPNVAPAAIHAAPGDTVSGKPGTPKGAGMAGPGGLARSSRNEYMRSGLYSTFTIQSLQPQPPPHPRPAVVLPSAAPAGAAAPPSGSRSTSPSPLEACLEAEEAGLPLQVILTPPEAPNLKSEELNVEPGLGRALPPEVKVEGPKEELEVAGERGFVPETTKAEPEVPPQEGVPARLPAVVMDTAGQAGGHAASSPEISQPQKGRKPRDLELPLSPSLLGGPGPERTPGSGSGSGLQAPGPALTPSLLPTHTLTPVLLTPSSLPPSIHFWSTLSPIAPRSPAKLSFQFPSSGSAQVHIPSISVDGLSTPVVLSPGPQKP
Summed up:
as §1

Another assay has as its target T3, GABPA (Homo sapiens, UniProt Q06546 1-454).
T3 sequence: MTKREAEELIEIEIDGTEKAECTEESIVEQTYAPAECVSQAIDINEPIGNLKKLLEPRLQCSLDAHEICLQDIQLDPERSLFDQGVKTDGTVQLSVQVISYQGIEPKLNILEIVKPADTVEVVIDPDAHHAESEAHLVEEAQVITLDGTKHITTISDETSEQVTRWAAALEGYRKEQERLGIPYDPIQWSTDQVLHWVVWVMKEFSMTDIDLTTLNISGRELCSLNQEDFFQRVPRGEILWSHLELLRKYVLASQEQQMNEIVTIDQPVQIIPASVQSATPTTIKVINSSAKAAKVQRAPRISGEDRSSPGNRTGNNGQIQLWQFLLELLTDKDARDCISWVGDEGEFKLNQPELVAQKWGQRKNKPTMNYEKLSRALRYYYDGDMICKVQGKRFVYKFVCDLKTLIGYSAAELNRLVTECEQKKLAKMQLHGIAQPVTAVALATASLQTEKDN
In a few lines: as §1

The target in a further assay is T4, ERG (Homo sapiens, UniProt P11308 1-479).
T4 sequence: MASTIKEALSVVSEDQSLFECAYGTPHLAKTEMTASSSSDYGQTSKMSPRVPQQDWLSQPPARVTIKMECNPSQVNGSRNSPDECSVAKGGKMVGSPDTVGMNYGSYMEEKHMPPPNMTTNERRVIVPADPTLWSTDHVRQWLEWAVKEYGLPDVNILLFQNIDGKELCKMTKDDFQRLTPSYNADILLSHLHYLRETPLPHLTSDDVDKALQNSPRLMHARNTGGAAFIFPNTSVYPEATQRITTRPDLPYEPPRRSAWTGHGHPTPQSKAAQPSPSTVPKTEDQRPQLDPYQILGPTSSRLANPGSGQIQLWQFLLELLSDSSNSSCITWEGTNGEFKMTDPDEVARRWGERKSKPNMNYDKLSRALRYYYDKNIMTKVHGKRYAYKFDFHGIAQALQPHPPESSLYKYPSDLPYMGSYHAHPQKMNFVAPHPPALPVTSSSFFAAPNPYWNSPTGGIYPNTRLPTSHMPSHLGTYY
Summed up:
as §1

For another assay, the target named is ELF1 (Homo sapiens, UniProt P32519 1-619). In a few lines:
as §1

A further assay addresses T5, EHF (Homo sapiens, UniProt Q9NZC4 1-300).
T5 sequence: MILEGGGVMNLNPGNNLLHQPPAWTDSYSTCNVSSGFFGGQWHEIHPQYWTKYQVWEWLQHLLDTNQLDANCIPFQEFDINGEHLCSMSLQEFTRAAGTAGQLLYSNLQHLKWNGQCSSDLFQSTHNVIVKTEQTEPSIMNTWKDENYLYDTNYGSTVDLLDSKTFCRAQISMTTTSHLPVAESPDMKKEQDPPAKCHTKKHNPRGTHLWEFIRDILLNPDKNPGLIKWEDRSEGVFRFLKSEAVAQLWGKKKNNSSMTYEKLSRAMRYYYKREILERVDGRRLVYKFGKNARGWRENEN
In a few lines: as §1

For another assay, the target named is SPI1 (Homo sapiens, UniProt P17947 1-270). In a few lines: as §1
For another assay, the target named is SPIB (Homo sapiens, UniProt Q01892 1-262). Summed up: as §1
Sequence of SPIB (Q01892 whole entry): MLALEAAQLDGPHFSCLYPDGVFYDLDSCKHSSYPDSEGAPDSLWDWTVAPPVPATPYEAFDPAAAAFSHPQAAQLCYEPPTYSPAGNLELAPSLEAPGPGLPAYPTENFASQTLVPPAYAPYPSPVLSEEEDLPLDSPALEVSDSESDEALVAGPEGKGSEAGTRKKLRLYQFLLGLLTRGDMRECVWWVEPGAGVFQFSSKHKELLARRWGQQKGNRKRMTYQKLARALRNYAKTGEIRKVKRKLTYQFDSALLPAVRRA
For the next assay, the target named is T6, ELK3 (Homo sapiens, UniProt P41970 1-407).
T6 sequence: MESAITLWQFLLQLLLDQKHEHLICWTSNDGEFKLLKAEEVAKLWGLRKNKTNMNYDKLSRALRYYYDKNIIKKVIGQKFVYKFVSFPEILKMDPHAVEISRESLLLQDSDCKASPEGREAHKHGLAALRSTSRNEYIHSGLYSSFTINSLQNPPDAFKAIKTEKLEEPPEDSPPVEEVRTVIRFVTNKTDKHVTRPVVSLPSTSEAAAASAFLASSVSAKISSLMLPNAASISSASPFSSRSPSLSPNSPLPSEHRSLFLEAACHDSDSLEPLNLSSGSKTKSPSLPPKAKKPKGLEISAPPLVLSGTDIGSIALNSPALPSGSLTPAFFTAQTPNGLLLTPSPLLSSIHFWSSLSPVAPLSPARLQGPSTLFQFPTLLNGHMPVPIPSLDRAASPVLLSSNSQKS
Summed up: as §1

Sequence of ELF1 (P32519 whole entry): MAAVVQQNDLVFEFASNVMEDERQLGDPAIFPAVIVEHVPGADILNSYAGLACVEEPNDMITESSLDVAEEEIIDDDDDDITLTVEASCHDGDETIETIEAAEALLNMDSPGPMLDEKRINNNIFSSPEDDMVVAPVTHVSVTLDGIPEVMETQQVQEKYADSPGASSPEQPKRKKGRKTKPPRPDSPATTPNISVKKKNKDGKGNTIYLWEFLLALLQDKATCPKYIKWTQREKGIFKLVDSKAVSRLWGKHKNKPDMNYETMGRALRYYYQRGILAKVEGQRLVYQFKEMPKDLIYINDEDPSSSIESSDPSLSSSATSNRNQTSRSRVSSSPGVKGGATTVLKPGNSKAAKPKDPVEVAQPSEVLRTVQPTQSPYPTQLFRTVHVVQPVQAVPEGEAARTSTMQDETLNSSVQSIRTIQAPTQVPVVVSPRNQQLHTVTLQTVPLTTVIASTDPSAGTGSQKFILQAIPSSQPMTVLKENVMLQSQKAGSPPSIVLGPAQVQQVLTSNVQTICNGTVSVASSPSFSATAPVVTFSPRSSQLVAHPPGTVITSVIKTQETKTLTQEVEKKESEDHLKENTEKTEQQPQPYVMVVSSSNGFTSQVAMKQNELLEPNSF

With CTGGTT, the binding signal with FLI1 was 1.36 fold enrichment (6-mer frequency, TF over GST control); in the assay with ELK1 it was 1.3 fold enrichment (6-mer frequency, TF over GST control); with GABPA, 1.2 fold enrichment (6-mer frequency, TF over GST control); with ERG it was 1.31 fold enrichment (6-mer frequency, TF over GST control); with ELF1, 1.31 fold enrichment (6-mer frequency, TF over GST control); with EHF, 1.18 fold enrichment (6-mer frequency, TF over GST control). Also, the binding signal with SPI1 is 1.45 fold enrichment (6-mer frequency, TF over GST control); with SPIB, 1.24 fold enrichment (6-mer frequency, TF over GST control); with ELK3, 1.21 fold enrichment (6-mer frequency, TF over GST control).
Take GCTTAC: the binding signal with FLI1 is 1.19 fold enrichment (6-mer frequency, TF over GST control); with ELK1, 1.12 fold enrichment (6-mer frequency, TF over GST control); with GABPA it was 1.05 fold enrichment (6-mer frequency, TF over GST control); with ERG it was 1.19 fold enrichment (6-mer frequency, TF over GST control); in the assay with ELF1, 1.15 fold enrichment (6-mer frequency, TF over GST control); with EHF, 1.16 fold enrichment (6-mer frequency, TF over GST control). For the same sequence, the binding signal was 1.12 fold enrichment (6-mer frequency, TF over GST control) in the assay with SPI1; 1.12 fold enrichment (6-mer frequency, TF over GST control) with SPIB; 1.23 fold enrichment (6-mer frequency, TF over GST control) with ELK3.
With CTGCAT, the binding signal was 1.42 fold enrichment (6-mer frequency, TF over GST control) with FLI1; 1.51 fold enrichment (6-mer frequency, TF over GST control) in the assay with ELK1; 1.41 fold enrichment (6-mer frequency, TF over GST control) with GABPA; 1.41 fold enrichment (6-mer frequency, TF over GST control) with ERG; 1.47 fold enrichment (6-mer frequency, TF over GST control) with ELF1; 1.47 fold enrichment (6-mer frequency, TF over GST control) in the assay with EHF. In addition, the binding signal with SPI1 is 1.42 fold enrichment (6-mer frequency, TF over GST control); with SPIB, 1.65 fold enrichment (6-mer frequency, TF over GST control); with ELK3, 1.39 fold enrichment (6-mer frequency, TF over GST control).
On to TATTCC, for which the binding signal was 1.65 fold enrichment (6-mer frequency, TF over GST control) with FLI1; 1.68 fold enrichment (6-mer frequency, TF over GST control) in the assay with ELK1; 1.6 fold enrichment (6-mer frequency, TF over GST control) with GABPA; 1.52 fold enrichment (6-mer frequency, TF over GST control) with ERG; 1.59 fold enrichment (6-mer frequency, TF over GST control) in the assay with ELF1; 1.58 fold enrichment (6-mer frequency, TF over GST control) with EHF. Moreover, the binding signal is 1.48 fold enrichment (6-mer frequency, TF over GST control) in the assay with SPI1; 1.49 fold enrichment (6-mer frequency, TF over GST control) in the assay with SPIB; 1.56 fold enrichment (6-mer frequency, TF over GST control) with ELK3.
CCGTCT: the binding signal with FLI1 was 1.41 fold enrichment (6-mer frequency, TF over GST control); in the assay with ELK1, 1.32 fold enrichment (6-mer frequency, TF over GST control); in the assay with GABPA it was 1.43 fold enrichment (6-mer frequency, TF over GST control); with ERG, 1.28 fold enrichment (6-mer frequency, TF over GST control); with ELF1, 1.46 fold enrichment (6-mer frequency, TF over GST control); with EHF, 1.34 fold enrichment (6-mer frequency, TF over GST control). Further, the binding signal was 1.43 fold enrichment (6-mer frequency, TF over GST control) with SPI1; 1.45 fold enrichment (6-mer frequency, TF over GST control) in the assay with SPIB; 1.36 fold enrichment (6-mer frequency, TF over GST control) with ELK3.
In the case of CTGTTC, the binding signal was 1.47 fold enrichment (6-mer frequency, TF over GST control) in the assay with FLI1; 1.42 fold enrichment (6-mer frequency, TF over GST control) in the assay with ELK1; 1.38 fold enrichment (6-mer frequency, TF over GST control) with GABPA; 1.39 fold enrichment (6-mer frequency, TF over GST control) with ERG; 1.38 fold enrichment (6-mer frequency, TF over GST control) with ELF1; 1.47 fold enrichment (6-mer frequency, TF over GST control) with EHF. The binding signal is 1.42 fold enrichment (6-mer frequency, TF over GST control) with SPI1; 1.39 fold enrichment (6-mer frequency, TF over GST control) with SPIB; 1.47 fold enrichment (6-mer frequency, TF over GST control) in the assay with ELK3.
Regarding CCCGAC, the binding signal with FLI1 was 1.31 fold enrichment (6-mer frequency, TF over GST control); with ELK1, 1.28 fold enrichment (6-mer frequency, TF over GST control); in the assay with GABPA, 1.39 fold enrichment (6-mer frequency, TF over GST control); with ERG, 1.43 fold enrichment (6-mer frequency, TF over GST control); with ELF1 it was 1.42 fold enrichment (6-mer frequency, TF over GST control); in the assay with EHF, 1.31 fold enrichment (6-mer frequency, TF over GST control). Besides, the binding signal with SPI1 is 1.29 fold enrichment (6-mer frequency, TF over GST control); with SPIB, 1.44 fold enrichment (6-mer frequency, TF over GST control); with ELK3 it was 1.43 fold enrichment (6-mer frequency, TF over GST control).
